Test results from the supplement of paper PMC3334620.
Whole data set: some 33,000 sequences, median “E-score (-0.5 to 0.5)” near -0.032, cut for the highest 2% near 0.36. What follows is part of a selection rich in the highest values, with near analogues and random picks from the rest.

target: T1, Sko1 (UniProt Q02100); experiment: PBM E-score (8-mer binding enrichment) (E-score (-0.5 to 0.5)); higher = stronger / more preferred TF binding; settings: protein concentration: 200 nM; construct: GST-full length
T1 sequence: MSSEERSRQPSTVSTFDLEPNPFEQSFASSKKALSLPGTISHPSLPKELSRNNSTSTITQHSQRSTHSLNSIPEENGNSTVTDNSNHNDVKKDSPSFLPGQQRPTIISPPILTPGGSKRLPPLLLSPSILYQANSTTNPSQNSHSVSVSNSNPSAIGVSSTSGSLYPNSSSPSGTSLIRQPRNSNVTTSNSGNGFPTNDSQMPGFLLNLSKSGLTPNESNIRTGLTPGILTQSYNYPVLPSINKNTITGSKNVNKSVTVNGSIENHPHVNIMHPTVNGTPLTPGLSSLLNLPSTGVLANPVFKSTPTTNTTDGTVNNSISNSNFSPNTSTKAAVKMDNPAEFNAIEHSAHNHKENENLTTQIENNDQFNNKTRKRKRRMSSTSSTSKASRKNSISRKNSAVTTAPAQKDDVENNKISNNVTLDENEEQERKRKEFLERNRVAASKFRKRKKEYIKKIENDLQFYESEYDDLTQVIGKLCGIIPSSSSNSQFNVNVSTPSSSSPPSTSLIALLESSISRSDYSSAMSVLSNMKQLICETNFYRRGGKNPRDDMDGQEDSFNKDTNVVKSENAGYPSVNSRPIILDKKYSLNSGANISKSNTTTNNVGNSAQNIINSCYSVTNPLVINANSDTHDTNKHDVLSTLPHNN
In short: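 Universal all-10-mer Agilent arrays, double-stranded by primer extension on fresh or once-stripped slides, were probed with about 100-200 nM GST-tagged yeast transcription factors made by PURExpress. Fluorescent anti-GST detected bound protein, and masliner normalised the scans. E-scores from the Universal PBM Analysis Suite were given to each ungapped eight-base word pooled with its reverse complement.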

| Sequence | PBM E-score |
| --- | --- |
| CCCGCTAC | -0.15 |
| TCGAGTCA | -0.00474 |
| TATACGCA | 0.411 |
| GTACGGAA | -0.00063 |
| AACGTCCA | 0.245 |
| GCGGTCTA | 0.0211 |
| ACCGACGC | 0.0727 |
| GCGCAATA | 0.0795 |
| GGGACATA | -0.139 |
| ACCCGTAA | -0.00679 |
| GCCTGATA | -0.0647 |
| GTCGTAAA | 0.282 |
| GACGTTGA | 0.269 |
| AATAACGC | 0.106 |
| CGCTCTTA | 0.112 |
| GGTCGTTA | -0.0165 |
| CCTTACCC | -0.149 |
| CAGTCGTC | 0.0351 |
| CTCGCGTA | 0.212 |
| AACACGTT | 0.313 |
| CGCGCTGC | -0.147 |
| ACGTCAAC | 0.469 |
| TCTGGCAA | -0.261 |
| AGTATGAA | 0.0617 |

| Sequence | PBM E-score |
| --- | --- |
| AAGTAATG | 0.0878 |
| TACGTTCA | 0.374 |
| AGATGCAC | -0.0198 |
| ACGTAGCG | 0.42 |
| AACTACGA | 0.198 |
| ATACTTTC | 0.0725 |
| CCTTTTAC | -0.0204 |
| ATGTATGA | 0.288 |
| GCGTAAGC | 0.294 |
| AATGACCA | 0.0136 |
| GTACGGCA | 0.0279 |
| CAAGTATG | 0.0253 |
| AAATATTA | 0.295 |
| AACGTATG | 0.431 |
| GTGCGCAA | 0.114 |
| ATCATCAC | 0.334 |
| GCGTAAAA | 0.279 |
| CACGTAAC | 0.449 |
| GCTCGACA | -0.181 |
| GTCTTTAA | 0.178 |
| CTGGCGTA | 0.138 |
| AAGTAGCT | 0.0695 |
| GCTACGTA | 0.456 |
| CGTCACGA | 0.443 |

| Sequence | PBM E-score |
| --- | --- |
| GGTAACGA | 0.0123 |
| AGAACGTG | 0.246 |
| CCGTCTTA | 0.00816 |
| TATCGCCA | 0.0834 |
| GAAGCACC | -0.0674 |
| ACGTCGTA | 0.399 |
| GGTCGTCA | 0.38 |
| AATAATCT | 0.125 |
| CGTATGAG | 0.267 |
| ATCATAGA | 0.205 |
| CCGTTTTC | 0.0601 |
| CATGCGTA | 0.38 |
| CATACGAA | 0.308 |
| ACGTACAT | 0.449 |
| AAGCAAGA | 0.0771 |
| AGCTAATG | 0.114 |
| CGTCCGAC | -0.0238 |
| TAACGTGA | 0.274 |
| ACCCGTAC | -0.107 |
| ACGTTTAG | 0.355 |
| CCGACGGA | -0.237 |
| CAAAGGGC | -0.252 |
| CATTTGCG | 0.179 |
| AGGAGTGA | 0.0137 |

| Sequence | PBM E-score |
| --- | --- |
| GGTAGCCA | -0.238 |
| CCGCGGGA | -0.201 |
| ACGCCCAG | -0.0834 |
| ACGTGGTA | 0.391 |
| AGAACGTA | 0.366 |
| CCACGCCC | -0.165 |
| CCGTACAC | -0.0557 |
| AATTACGG | 0.26 |
| GAGTAGCA | 0.0153 |
| AACATACT | 0.0365 |
| AGTTACGC | 0.317 |
| ACGTAACT | 0.459 |
| GCGTTTTA | 0.125 |
| GGGCAATA | -0.14 |
| ATCATACA | 0.257 |
| GTTCCGCA | 0.00536 |
| CCTACGGC | -0.34 |
| CAGGACCC | -0.221 |
| GAGCTCCA | -0.129 |
| ACGTAAAT | 0.463 |
| AAGGTAGT | -0.172 |
| TAGGCTCA | -0.19 |
| CATCCCTA | -0.124 |
| GCTACGCA | 0.294 |

| Sequence | PBM E-score |
| --- | --- |
| ACCACGCC | -0.125 |
| ATGTCCAA | 0.0296 |
| CCTGGCGC | -0.133 |
| GGACGAAA | -0.0622 |
| AACTTACG | 0.408 |
| ACGTACGG | 0.38 |
| GCGTCGAC | 0.0596 |
| CCACACTC | 0.00961 |
| AGCGTTAT | 0.0494 |
| AGTCAGTC | -0.02 |
| GGGGAGTA | -0.124 |
| AACGTCTC | 0.111 |
| TACGCAAA | 0.415 |
| CATACGGA | -0.00572 |
| GTACATCA | 0.366 |
| ACGTACTA | 0.426 |
| AGCCCCCC | -0.355 |
| GCGTACCA | 0.138 |
| AGTGCAGA | -0.0919 |
| AGTAATGA | 0.247 |
| AGACTCAC | -0.129 |
| CAAGTACC | -0.0542 |
| CAGGCCCC | -0.271 |
| AACGCAAA | 0.175 |

| Sequence | PBM E-score |
| --- | --- |
| CTAGGGTA | -0.161 |
| AACTCTAT | -0.186 |
| ACGTAAGG | 0.464 |
| ATAGTTAC | 0.212 |
| CGAACGTA | 0.361 |
| GGGTCATA | -0.0307 |
| CAAAAAAA | 0.187 |
| TACGCACA | 0.401 |
| ACGTACCT | 0.377 |
| ACGCGTCT | 0.192 |
| GGGGTAGA | -0.0788 |
| GCGTGTAC | 0.227 |
| ATCGTAAT | 0.401 |
| ATCACGCC | 0.0558 |
| AGTCACAG | -0.0124 |
| ACTGGTAT | -0.17 |
| AGGTAGAT | -0.0309 |
| GCGTACAA | 0.146 |
| ACCGACGG | -0.181 |
| CTCCGTAC | -0.153 |
